# Bioassay records deposited in PubChem BioAssay by several laboratories.
# A selection: hits, their analogues and other compounds. The true share with any hit is near 6.9%.
# MPTP inh: mitochondrial permeability transition pore inhibitors, primary screen, biochemical, isolated mouse mitochondria, absorbance; Ca2+ swelling absorbance, 30 min; inhibition, % at 10 µM; 360,000 compounds, 1.4% hits; AID 602449, 2012;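 active = inhibition of 50% or more, scaled per plate between neutral and stimulator controls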;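 note: 0% = DMSO wells given calcium and 100% = 1 mM EGTA wells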
# CSC inhib: cancer stem cell viability inhibitors, primary screen, luminescence. inhibition, % at 7.5 µM. cancer stem cell-like cells viability. AID 2717, 2010. 300,000 compounds, 1.1% hits; in the data active = inhibition above about 75%; tested in HMLE shEcad cells
# SKKanGAS inh: S. pyogenes SKKanGAS growth inhibitors in kanamycin, primary screen, streptokinase expression inhibitor project, SKKanGAS strain, BacTiter-Glo luminescence | 6 h | inhibition, % at 7.5 µM | 300,000 compounds, 1.3% hits;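 active = mean replicate score, as percent of positive control median, at least 50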;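 note: strain carries kanamycin resistance gene driven by streptokinase promoter and grows in 40 µg/ml kanamycin; loss of luminescence reflects streptokinase promoter inhibition or plain growth inhibition; 0% = median of DMSO wells and 100% = positive control at its reference dose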
# Beta apoptosis: inhibitors of cytokine-induced beta cell apoptosis, primary screen, luminescence | protection from apoptosis, % (test concentration not listed) | INS-1E cytokine-induced death, ATP luminescence, 48 h; percent of positive-control rescue, neutral wells zero | 300,000 compounds, 0.8% hits;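 active = Every replicate reaches about 75%, or at least half do and their mean reaches it too, limit read from the data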;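 note: 0% = cytokine-treated negative control wells and 100% = positive control rescue; higher means more ATP so stronger rescue from cytokine killing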
# Mdm2-MdmX inh: inhibitors of human Mdm2-MdmX association, primary screen, cell-based, luminescence, split luciferase, SaOS-2, uHTS. Protein Mdm4 (Homo sapiens) + E3 ubiquitin-protein ligase Mdm2 (Homo sapiens), …. SaOS-2 split-luciferase Mdm2/MdmX complementation. inhibition, % at 8 µM. 330,000 compounds, 3% hits. AID 485346, 2010;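 active = inhibition of at least 50% at 8 µM in the primary screen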
# Target sequence (O15151 whole entry, looked up): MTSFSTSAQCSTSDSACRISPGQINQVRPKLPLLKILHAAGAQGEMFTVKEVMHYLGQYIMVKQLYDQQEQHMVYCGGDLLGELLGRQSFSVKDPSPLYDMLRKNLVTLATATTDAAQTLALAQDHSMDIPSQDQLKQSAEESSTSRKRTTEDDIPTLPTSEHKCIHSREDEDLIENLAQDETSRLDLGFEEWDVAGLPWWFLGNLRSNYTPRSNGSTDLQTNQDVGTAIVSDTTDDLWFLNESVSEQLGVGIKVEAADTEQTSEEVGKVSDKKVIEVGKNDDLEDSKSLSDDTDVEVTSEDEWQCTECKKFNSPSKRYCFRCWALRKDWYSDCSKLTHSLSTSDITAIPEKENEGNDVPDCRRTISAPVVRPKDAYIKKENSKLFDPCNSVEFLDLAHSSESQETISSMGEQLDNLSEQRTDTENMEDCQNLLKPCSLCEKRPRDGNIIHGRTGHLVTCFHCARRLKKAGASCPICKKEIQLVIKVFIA
# Target sequence (Q00987 whole entry, looked up): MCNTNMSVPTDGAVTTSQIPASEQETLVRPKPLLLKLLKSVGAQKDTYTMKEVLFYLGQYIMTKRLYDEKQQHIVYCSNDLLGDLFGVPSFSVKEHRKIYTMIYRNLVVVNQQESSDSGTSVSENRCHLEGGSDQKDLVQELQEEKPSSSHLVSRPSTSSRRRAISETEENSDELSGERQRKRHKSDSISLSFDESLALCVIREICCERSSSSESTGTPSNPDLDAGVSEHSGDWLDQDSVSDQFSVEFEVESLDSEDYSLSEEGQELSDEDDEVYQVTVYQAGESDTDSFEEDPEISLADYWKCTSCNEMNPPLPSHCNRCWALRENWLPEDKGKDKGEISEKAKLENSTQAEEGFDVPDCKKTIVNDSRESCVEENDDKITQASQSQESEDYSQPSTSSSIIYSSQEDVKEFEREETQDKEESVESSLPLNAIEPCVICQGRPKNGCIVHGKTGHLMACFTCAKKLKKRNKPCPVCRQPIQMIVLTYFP
# GRIN3A LBD mod: binders of NR3A ligand-binding domain, primary screen, biophysical, differential scanning fluorimetry, uHTS; NR3A LBD differential scanning fluorimetry, Tm shift; 0% = protein alone, 100% = glycine-bound protein; AID 1259313, 2017; Tm shift relative to glycine control, % at 25 µM; Glutamate receptor ionotropic, NMDA 3A (GRIN3A) ligand-binding domain; 340,000 compounds, 2.5% hits;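 active = melting temperature shift of at least 10% of the positive control shift, at one fixed dose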
# Mdm2-MdmX conf: Mdm2-MdmX complex disruptors, retested hits, confirmation, luminescence, single concentration; shares compounds with Mdm2-MdmX inh; Mdm2-MdmX binding, luminescent assay; inhibition, % at 8 µM; 10,000 compounds, 55% hits; in the data active = inhibition above about 40%
# FLuc counter: full-length luciferase signal inhibition, confirmation, counter-screen for Mdm2/MdmX interaction inhibitor project, cell-based, single concentration, SaOS-2; shares compounds with Mdm2-MdmX inh; SaOS-2 full-length luciferase counterscreen, luminescence; inhibition, % at 8 µM; 6,200 compounds, 77% hits; AID 504607, 2011;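 active = mean inhibition at 8 µM reaching about 37%, which flags the compound as non-specific, limit read from the data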;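 note: p53-null SaOS-2 cells with luciferase driven by a doxycycline-inducible promoter; compound on cells about two nights before reading with doxycycline added after day one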
# * hit, by the source's call; . = no result given.
SMILES,MPTP inh,CSC inhib,SKKanGAS inh,Beta apoptosis,Mdm2-MdmX inh,GRIN3A LBD mod,others
CCC(=O)N1N=C(c2c(O)n(CCc3ccccc3)c(=O)[nH]c2=O)CC1c1ccc(OC)c(OC)c1 (configuration not stated),-6.0,2.5,100.2*,-2.3,21.7,-0.1,
O=[N+]([O-])c1ccc(N2CCCCCC2)c2ncccc12,3.1,15.0,17.6,-2.8,-11.3,21.2*,
NS(=O)(=O)c1ccc(N=Nc2c(O)[nH]c(=S)[nH]c2=O)cc1,1.4,-12.2,-6.5,-3.9,13.5,0.4,
O=C1c2ccccc2-n2nnnc2C2c3ccccc3-n3nncc3CN12 (configuration not stated),-0.6,.,.,.,.,.,
O=C1c2ccccc2-n2nncc2C2c3cc(Br)ccc3CCN12 (configuration not stated),-0.1,.,.,.,.,.,
CCN1CCN(Cc2ccc(C)cc2C)CC1,-0.2,11.5,-4.5,-2.0,3.4,-0.4,
CCN1CCN(Cc2ccccc2C)CC1,1.7,.,3.6,-7.9,11.7,40.3*,
O=C(Nc1ccccc1)c1c(O)c2c(n(Cc3ccco3)c1=O)CCCC2,0.0,6.5,-3.8,.,21.9,1.5,
C=CCn1c(O)c(C(C)=Nc2cccc(C(F)(F)F)c2)c(=O)[nH]c1=O,0.6,-3.8,3.1,.,7.2,12.5*,
Cc1cccc(C)c1-n1nnnc1C(c1ccnc2ccccc12)N1CCC2(CC1)C(=O)NCN2c1ccccc1 (configuration not stated),0.9,.,.,.,.,.,
S=P(NCCNP(=S)(N1CC1)N1CC1)(N1CC1)N1CC1,-0.1,.,.,.,.,1.5,
CNCC(=O)c1ccccc1,-1.4,-2.1,3.8,-6.5,9.3,-2.4,
Cc1ccc(-n2c(O)c(C=NCc3ccco3)c(=O)[nH]c2=S)cc1C,-1.0,0.5,10.4,0.8,-12.6,2.1,
O=C(Cn1ncc2ccccc21)N1CCC2(CC1)OCCO2,0.2,-0.2,-4.2,-4.8,-26.1,-0.1,
COCCCn1c(N)c(C(=O)Nc2ccccc2)c2nc3ccccc3nc21,2.3,32.9,49.7*,-0.7,47.9,3.7,
CC(C)(C)n1nnnc1C(C1CC1)N1CCC2(CC1)C(=O)NCN2c1ccccc1 (configuration not stated),-0.1,.,.,.,.,.,
Cc1cccc(NP(=O)(Oc2ccccc2F)Oc2ccccc2F)c1C,-5.1,31.4,2.4,-5.1,32.1,23.6*,
Nc1ccc(CCN2CCN(c3cccc(C(F)(F)F)c3)CC2)cc1,-3.0,95.0*,-0.3,-2.2,13.3,-0.8,
Cc1c(N=Nc2c(O)n(Cc3ccccc3)c(=O)[nH]c2=O)c(=O)n(-c2ccccc2)n1C,-3.3,-1.2,-1.8,43.0,12.2,14.8*,
CC/C(=N\Nc1ccccc1)c1c(O)n(-c2ccc(OC)cc2)c(=O)[nH]c1=O,2.7,75.8*,3.9,1.7,-6.9,0.2,
CNC(=O)c1cccn(Cc2ccc(C(F)(F)F)cc2)c1=O,0.4,11.7,-12.3,9.8,56.3*,-4.4,Mdm2-MdmX conf=26.3
CC(C)c1onc(C(=O)N2CCC3(CC2)OCCO3)c1[N+](=O)[O-],0.3,-5.3,-5.7,-0.1,11.5,16.3*,
COc1nc2ccccc2nc1N1CC1,-1.7,.,.,.,.,.,
CN(C)[C@@H]1C(=O)C(C(N)=O)=C(O)[C@@]2(O)C(=O)C3=C(O)c4c(O)cccc4[C@@](C)(O)C3[C@H](O)C12 (some centres not stated),2.9,-11.0,106.4*,-0.7,15.6,-10.8,
CN1CCCCC1Cc1ccccc1 (configuration not stated),0.1,.,.,.,.,.,
SMILES,MPTP inh,CSC inhib,SKKanGAS inh,Beta apoptosis,Mdm2-MdmX inh,GRIN3A LBD mod,others
CCn1c(=O)n(CC(=O)N2CCC3(CC2)OCCO3)c(=O)c2ccccc21,-4.2,-11.7,-9.2,-8.9,14.3,14.0*,
Cn1cc(C=O)c2nccnc21,-2.1,.,.,.,.,.,
C/C(=N\N(C)c1ccccc1)c1c(O)[nH]c(=O)[nH]c1=O,-2.6,26.2,2.4,-1.2,10.9,0.0,
O=c1[nH]c(O)c(C=Nc2cccc(F)c2)c(=O)[nH]1,0.3,-8.5,2.9,-0.2,7.6,7.8,
Cc1ccc(NP(=O)(Oc2ccccc2F)Oc2ccccc2F)cc1,-2.6,-6.2,18.9,-6.3,8.9,-12.6,
CCc1ccccc1NC(=O)N1C[C@H]2C[C@@H](C1)c1cccc(=O)n1C2,-0.7,-6.6,-3.0,-8.3,21.6,-3.2,
COc1ccc(C(O)(c2ccccc2)c2ccncc2)cc1 (configuration not stated),-1.2,.,.,.,.,4.2,
O=c1[nH]c(=S)n(-c2ccccc2F)c(O)c1C=NCc1ccco1,24.8,8.5,-6.7,-6.1,-4.8,14.4*,
COC(=O)C1=C(c2ccc3ccccc3c2)C[C@@H]2CC[C@H]1N2C(=O)NCCNC(C)=O,-2.7,-12.2,.,-1.4,24.2,0.5,
CN(C)C1C(=O)C(C(N)=O)=C(O)C2(O)C(=O)C3=C(O)c4c(O)cccc4C(C)(O)C3CC12 (configuration not stated),3.2,-9.5,102.1*,3.9,.,-0.8,
O=C(Nc1nccs1)c1c(O)c2c(n(Cc3ccco3)c1=O)CCCC2,-2.1,8.6,55.0*,-0.8,35.0,2.0,
CN(C)[C@@H]1C(=O)C(C(N)=O)=C(O)[C@@]2(O)C(=O)C3=C(O)c4c(O)cccc4[C@@](C)(O)[C@H]3C[C@@H]12,.,-3.8,0.8,-2.2,18.7,.,
COC1C(OC(=O)c2ccc(C)[nH]2)C(O)C(Oc2ccc3c(O)c(NC(=O)c4ccc(O)c(CC=C(C)C)c4)c(=O)oc3c2Cl)OC1(C)C (configuration not stated),-0.4,2.6,.,.,25.3,19.9*,
O=c1[nH]c(=S)[nH]c(O)c1N=Nc1cc(S(=O)(=O)Nc2ccc(Cl)cc2)ccc1Cl,4.2,.,.,7.9,24.4,12.8*,
COc1ccc2c3c1OC1C(=O)CC[C@@]4(O)[C@@H](C2)N(C)CC[C@]314 (some centres not stated),-0.4,.,.,.,67.2*,-0.4,Mdm2-MdmX conf=52.7*;FLuc counter=21.4
CC(Cc1ccccc1)NC(=O)CCCCC(=O)NC(C)Cc1ccccc1 (configuration not stated),0.6,-0.8,-0.3,-0.3,11.1,0.3,
